Compounds without any hit were thinned out: in the full panel of roughly 83,000, 20% have a hit.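 Treatment: one concentration, 48 hours, 96-well format. Scoring: percent growth, with anything below 10 considered active.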 A number with no mark means an inactive call. The source made the active and inactive calls.

From PubChem BioAssay (NCI) come the findings set out here.

Among the test systems are HCT-15 colon; HT29 colon; SNB-75 CNS; SNB-19 CNS; U251 CNS; PC-3 prostate; SK-MEL-5 melanoma; UACC-62 melanoma; LOX IMVI melanoma; SK-MEL-28 melanoma; SK-MEL-2 melanoma; EKVX NSCLC; SN12C renal; UO-31 renal; TK-10 renal; ACHN renal; CAKI-1 renal; A498 renal; CCRF-CEM leukemia; MOLT-4 leukemia.
Experiment in all cases: NCI-60 one-dose screen, 48 h (100 = growth as untreated, 0 = no growth, -100 = all killed)
What all share (settings): 10 µM unless noted

With `Clc1cccc(Nc2nc(Nc3cnc4ccccc4c3)c3[nH]cnc3n2)c1`, the growth was 94.4% in the test on HCT-15 colon; 79% with HT29 colon; 52.4% in the test on SNB-75 CNS; 80.6% in the test with SNB-19 CNS; 76.4% in the test on U251 CNS; 49.2% with PC-3 prostate. Further, the growth in the test on SK-MEL-5 melanoma is 53%; in the test with UACC-62 melanoma it was 47.9%; with LOX IMVI melanoma, 77.4%; with SK-MEL-28 melanoma, 86.4%; with SK-MEL-2 melanoma, 81.1%; with EKVX NSCLC, 41.3%. Besides, the growth is 61.2% with SN12C renal; 60.7% in the test on UO-31 renal; 114% in the test with TK-10 renal; 73.5% with ACHN renal; 59% in the test on CAKI-1 renal; 60% with A498 renal. In addition, the growth in the test with CCRF-CEM leukemia is 84.8%; with MOLT-4 leukemia it was 90.6%.
For the molecule `CC(=O)Oc1ccc(Nc2c3ccccc3nc3ccccc23)cc1`, the growth was 1.67% (active) with HCT-15 colon; -38.4% (active) with HT29 colon; 2.16% (active) in the test on SNB-75 CNS; 16.1% with SNB-19 CNS; 8.7% (active) with U251 CNS; 7.48% (active) with PC-3 prostate. In addition, the growth was -73.2% (active) with SK-MEL-5 melanoma; -45.3% (active) in the test with UACC-62 melanoma; -34.8% (active) in the test with LOX IMVI melanoma; 25.8% with SK-MEL-28 melanoma; -30.7% (active) in the test with SK-MEL-2 melanoma; 24% with EKVX NSCLC. The growth was 5.67% (active) with SN12C renal; -16.4% (active) in the test on UO-31 renal; 3.64% (active) with TK-10 renal; -31.7% (active) with ACHN renal; -32% (active) in the test on CAKI-1 renal; -37.2% (active) with A498 renal. The growth was -8.66% (active) with CCRF-CEM leukemia and 1.46% (active) with MOLT-4 leukemia.
In the case of `NC(=S)N/N=C/c1cc(-c2cccc(N)c2)ccn1`, the growth in the test on HCT-15 colon was 23.8%; with HT29 colon it was 34.8%; in the test on SNB-75 CNS, 35.1%; in the test with SNB-19 CNS, 42.9%; with U251 CNS, 16.1%; with PC-3 prostate, 58.8%. For the same molecule, the growth in the test on SK-MEL-5 melanoma is 8.97% (active); in the test on UACC-62 melanoma it was -2.21% (active); in the test with LOX IMVI melanoma, 15.6%; in the test on SK-MEL-28 melanoma, 52.1%; with SK-MEL-2 melanoma, 45.5%; with EKVX NSCLC it was 37.8%. Also, the growth was 16.7% in the test on SN12C renal; 12.4% in the test with UO-31 renal; 46.6% with TK-10 renal; 7.92% (active) in the test with ACHN renal; -9.57% (active) with CAKI-1 renal; 37.3% in the test on A498 renal. Further, the growth is 6.08% (active) with CCRF-CEM leukemia and 7.42% (active) with MOLT-4 leukemia.
As for `COCCCNc1nc(NC(=O)c2ccc(F)cc2C)cc(-c2cccnc2)n1`, the growth with HCT-15 colon is 109%; in the test with HT29 colon, 105%; with SNB-75 CNS, 91.7%; in the test with SNB-19 CNS it was 89.9%; with U251 CNS, 87.6%; in the test with PC-3 prostate it was 95.9%. Moreover, the growth in the test with SK-MEL-5 melanoma was 104%; in the test on UACC-62 melanoma, 85.7%; in the test on LOX IMVI melanoma, 112%; with SK-MEL-28 melanoma it was 107%; with SK-MEL-2 melanoma it was 95.6%; in the test on EKVX NSCLC it was 108%. For the same molecule, the growth was 91.1% in the test with SN12C renal; 88.5% with UO-31 renal; 111% in the test with TK-10 renal; 109% with ACHN renal; 99.1% with CAKI-1 renal; 85.4% with A498 renal. Further, the growth was 96.5% with CCRF-CEM leukemia and 93.9% with MOLT-4 leukemia.
With `Cc1ccccc1CCO`, the growth with HCT-15 colon was 99.8%; with HT29 colon it was 76.4%; in the test with SNB-75 CNS, 102%; with SNB-19 CNS, 108%; with U251 CNS, 98.6%; with PC-3 prostate it was 97.6%. The growth in the test with SK-MEL-5 melanoma is 102%; in the test on UACC-62 melanoma, 108%; in the test with LOX IMVI melanoma it was 103%; with SK-MEL-28 melanoma, 99.9%; in the test on SK-MEL-2 melanoma, 86.3%; with EKVX NSCLC, 105%. In addition, the growth in the test on SN12C renal is 107%; with UO-31 renal it was 88.8%; in the test on TK-10 renal it was 82.4%; in the test on ACHN renal, 98.4%; in the test on CAKI-1 renal, 100%; in the test with A498 renal, 96.5%. Also, the growth is 116% in the test with CCRF-CEM leukemia and 111% in the test with MOLT-4 leukemia.
With `CC(=O)C1=C(O)C=C2Oc3c(C(=O)/C=C/c4ccccc4)c(O)c(C)c(O)c3[C@]2(C)C1=O`, the growth is 25.3% in the test with HCT-15 colon; 32.6% in the test on HT29 colon; 87.1% in the test with SNB-75 CNS; 21.6% in the test with SNB-19 CNS; 7.84% (active) with U251 CNS; 24.2% with PC-3 prostate. Moreover, the growth in the test with SK-MEL-5 melanoma is 10.1%; in the test on UACC-62 melanoma, 32.9%; in the test with LOX IMVI melanoma it was 41.4%; in the test with SK-MEL-28 melanoma, 43.1%; in the test with SK-MEL-2 melanoma, -3.97% (active); in the test on EKVX NSCLC it was 36.7%. For the same molecule, the growth with SN12C renal is 23.4%; in the test with UO-31 renal, 30.7%; with TK-10 renal, 33.6%; in the test on ACHN renal it was 48.2%; in the test with CAKI-1 renal, 46.7%; in the test with A498 renal, 14.3%. Further, the figures for the growth with CCRF-CEM leukemia and with MOLT-4 leukemia were 22.1% and 32.6%, respectively.
In the case of `CCOC(=O)c1c2c(n3ccc(NC(=O)CCN4CCOCC4)cc13)C(=O)c1ncccc1C2=O`, the growth is 33.9% with HCT-15 colon; 32.7% in the test on HT29 colon; 52.7% with SNB-75 CNS; 54.6% with SNB-19 CNS; 41.5% in the test on U251 CNS; 51% with PC-3 prostate. The growth was 42.3% with SK-MEL-5 melanoma; 27.7% in the test with UACC-62 melanoma; 15% with LOX IMVI melanoma; 77.8% in the test with SK-MEL-28 melanoma; 30.9% with SK-MEL-2 melanoma; 60.4% in the test with EKVX NSCLC. For the same molecule, the growth was 24.2% in the test with SN12C renal; 36% with UO-31 renal; 47% in the test on TK-10 renal; 16.5% with ACHN renal; 21.5% in the test on CAKI-1 renal; 56.2% in the test on A498 renal. Besides, the growth in the test on CCRF-CEM leukemia was 19.3%; in the test on MOLT-4 leukemia, 18.6%.
